Reference: ChEMBL document CHEMBL1201862, “PubChem BioAssay data set” (2004)
The campaign covered roughly 390,000 compounds. About 4,000 (1%) were called active. Inconclusive results (about 7%) are left out. The rule behind the calls is not given here. This excerpt belongs to a sample that is enriched for actives.

What follows are compounds tested against T1, DNA polymerase iota (Homo sapiens) (UniProt Q9UNA4) (assay: qHTS for Inhibitors of Polymerase Iota. [Related pubchem assays (depositor defined):AID588623]).
T1 sequence (whole entry): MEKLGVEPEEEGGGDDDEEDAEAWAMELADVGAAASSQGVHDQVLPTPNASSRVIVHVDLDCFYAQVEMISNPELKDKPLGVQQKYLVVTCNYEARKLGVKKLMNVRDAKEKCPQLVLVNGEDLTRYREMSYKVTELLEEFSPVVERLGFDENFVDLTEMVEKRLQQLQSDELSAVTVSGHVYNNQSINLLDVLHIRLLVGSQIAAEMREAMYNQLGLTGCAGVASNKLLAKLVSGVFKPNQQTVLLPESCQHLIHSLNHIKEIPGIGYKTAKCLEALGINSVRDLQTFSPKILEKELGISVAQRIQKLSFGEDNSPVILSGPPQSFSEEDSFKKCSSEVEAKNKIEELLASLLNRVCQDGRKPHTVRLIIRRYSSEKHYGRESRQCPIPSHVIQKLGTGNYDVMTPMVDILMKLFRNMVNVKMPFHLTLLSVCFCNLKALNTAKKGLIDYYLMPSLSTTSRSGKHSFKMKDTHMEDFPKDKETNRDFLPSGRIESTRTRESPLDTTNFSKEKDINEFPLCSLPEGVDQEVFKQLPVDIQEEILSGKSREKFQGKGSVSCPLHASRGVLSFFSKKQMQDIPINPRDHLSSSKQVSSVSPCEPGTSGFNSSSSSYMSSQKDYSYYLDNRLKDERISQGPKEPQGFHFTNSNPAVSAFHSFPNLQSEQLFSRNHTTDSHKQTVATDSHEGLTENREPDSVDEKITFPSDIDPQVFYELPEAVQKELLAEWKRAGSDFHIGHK
Assay type: functional

Compound | Potency
COc1ccc(OC)c(/C=C/c2cccc3c2N(CCCCI)C=S3/C=C/c2cc(OC)ccc2OC)c1 (configuration not stated) | 70.8 µM (active)
Cl.NC(CCC(=O)O)C(=O)O (configuration not stated) | inactive
